From the supplement of paper PMC9254222
In all, about 1,100 compounds were measured (“Renilla luciferase signal (cell health) relative to plate median”: median about 0.97, highest 2% from about 1.6 on). Only a selection was taken, and the highest values are over-represented in it overall.

System: HEK293T (UBE3A T485A transfected, BAR Wnt reporter)
Assay: Renilla luciferase signal (cell health) relative to plate median (fold (linear ratio)); higher = higher Renilla signal
Details: 24 h
How it was run: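 HEK293T cells carrying a transfected BAR firefly luciferase Wnt reporter, TK-Renilla and an expression plasmid were exposed to chemicals at 0.01–100 uM for 24 h, with dosing four hours after transfection. Readout used Dual-Glo luciferase. The firefly/Renilla ratio defined Wnt activity and raw Renilla defined cell health, each median-centred per plate. Figures are means of four biological replicates.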

SMILES | Renilla luciferase signal (concentration: 0.01 uM) | Renilla luciferase signal (concentration: 0.1 uM) | Renilla luciferase signal (concentration: 1 uM) | Renilla luciferase signal (concentration: 10 uM) | Renilla luciferase signal (concentration: 100 uM)
CN(C)C(=S)[S-].CN(C)C(=S)[S-].[Zn+2] [Ziram] | – | 0.814 | 0.726 | 0.999 | 0.0214
COCCOCCO [Diethylene glycol monomethyl ether] | – | 1.01 | 0.991 | 1.01 | 1.32
CCSC(=O)N1CCCCCC1 [Molinate] | 0.998 | 0.899 | 0.905 | 1.04 | 1.8
CS/C(C)=N/OC(=O)N(C)SN(C)C(=O)O/N=C(\C)SC [Thiodicarb] | 1 | 0.646 | 0.895 | 0.91 | 0.0128
COP(=S)(OC)SCN1C(=O)c2ccccc2C1=O [Phosmet] | – | 0.82 | 0.838 | 0.713 | 0.82
O=Cc1ccco1 [Furfural] | – | 1.24 | 1.36 | 1.2 | 1.45
O=C(O)c1c(Cl)ccc2cc(Cl)cnc12 [Quinclorac] | 1.12 | 1.11 | 0.984 | 1.04 | 1.88
NC1=NC(O)C2C3OC4(O)OC(C(O)C2(N1)C4O)C3(O)CO (stereo unspecified) [Tetrodotoxin (TTX)] | 1.02 | 0.976 | 0.904 | 1.03 | 2.57
Cc1ccn2nc(S(=O)(=O)Nc3c(F)cccc3F)nc2n1 [Flumetsulam] | 0.963 | 1.07 | 0.959 | 1.07 | 1.67
CN(C)C(=O)Nc1cccc(C(F)(F)F)c1 [Fluometuron] | 1.01 | 0.858 | 0.955 | 0.915 | 1.74
CCOc1nc(F)cc2nc(S(=O)(=O)Nc3c(Cl)cccc3Cl)nn12 [Diclosulam] | 0.684 | 0.741 | 1.03 | 0.878 | 0.911
CCCCC(CC)COC(=O)c1ccc(C(=O)OCC(CC)CCCC)cc1 (stereo unspecified) [Bis(2-ethylhexyl) terephthalate] | – | 0.974 | 1.13 | 1.09 | 1.28
Cc1ccccc1[N+](=O)[O-] [2-Nitrotoluene] | – | 1.24 | 1.08 | 1.14 | 1.33
CSc1nc(NC(C)C)nc(NC(C)C)n1 [Prometryn] | 1.14 | 1.03 | 0.973 | 1.01 | 0.989
Cc1nc(N(C)C)nc(OC(=O)N(C)C)c1C [Pirimicarb] | 1.09 | 1.09 | 1.1 | 1.21 | 2.4
C#CCN1C(=O)COc2cc(F)c(N3C(=O)C4=C(CCCC4)C3=O)cc21 [Flumioxazin] | 1.13 | 1.14 | 0.954 | 1.11 | 0.949
COC(=O)NC(=S)Nc1ccccc1NC(=S)NC(=O)OC [Thiophanate-methyl] | 1.37 | 0.913 | 1 | 1.01 | 0.274
CCCCCCCCc1ccc(O)cc1 [4-Octylphenol] | – | 1.09 | 1.1 | 1.3 | 0.803
CC(C)(C)c1ccc(CSc2cnn(C(C)(C)C)c(=O)c2Cl)cc1 [Pyridaben] | 1.05 | 0.947 | 0.477 | 0.233 | 0.172
OCCOc1ccccc1 [2-Phenoxyethanol] | 0.629 | 0.856 | 0.906 | 0.983 | 1.74
Nc1ccc(Cc2ccc(N)cc2)cc1 [4,4'-Methylenedianiline] | – | 0.803 | 0.812 | 0.825 | 0.725

SMILES | Renilla luciferase signal (concentration: 0.01 uM) | Renilla luciferase signal (concentration: 0.1 uM) | Renilla luciferase signal (concentration: 1 uM) | Renilla luciferase signal (concentration: 10 uM) | Renilla luciferase signal (concentration: 100 uM)
Clc1cccc(Cl)c1 [1,3-Dichlorobenzene] | – | 0.976 | 1.06 | 1.08 | 1.26
CC(C)(C)c1ccccc1O [2-tert-Butylphenol] | – | 0.823 | 0.913 | 0.724 | 0.378
CCCCC(CC)COC(=O)c1ccccc1C(=O)OCC(CC)CCCC (stereo unspecified) [Di(2-ethylhexyl) phthalate] | 1.26 | 1.13 | 1.01 | 1.11 | 0.496
CCOP(=O)(OCC)Oc1nc(Cl)c(Cl)cc1Cl [Chlorpyrifos oxon] | 0.952 | 1.24 | 1.07 | 0.919 | 0.0737
CCC(C)(CC)c1cc(NC(=O)c2c(OC)cccc2OC)on1 [Isoxaben] | 0.906 | 0.789 | 0.94 | 0.964 | 0.549
COc1cc(C=O)cc2c1[C@H](COC(N)=O)[C@]1(OC(C)=O)ON2C[C@H]2[C@@H]1N2C(C)=O | – | 0.566 | 0.0435 | 0.0233 | 0.0248
Oc1cccc2cccnc12 [8-Hydroxyquinoline] | – | 0.779 | 0.797 | 0.764 | 0.0228
CCOP(=S)(OCC)OC(Cl)C(Cl)(Cl)Cl (stereo unspecified) [Chlorethoxyfos] | 0.648 | 0.673 | 0.754 | 0.769 | 1.03
Clc1ccccc1Cl [1,2-Dichlorobenzene] | – | 1.14 | 0.945 | 1.05 | 1.27
O=[As][O-].[Na+] [Sodium arsenite] | 0.746 | 0.622 | 0.288 | 0.0446 | 0.0136
CCCOc1nn(C(=O)[N-]S(=O)(=O)c2ccccc2C(=O)OC)c(=O)n1C.[Na+] [Propoxycarbazone-sodium] | 1.17 | 1.21 | 1.03 | 0.975 | 1.2
N#CN [Cyanamide] | 0.837 | 0.715 | 0.775 | 0.84 | 1.25
C[Si](Cn1cncn1)(c1ccc(F)cc1)c1ccc(F)cc1 [Flusilazole] | 1.03 | 1.08 | 1.03 | 0.986 | 0.258
Nc1c(Cl)c(F)nc(OCC(=O)O)c1Cl [Fluroxypyr] | 1.01 | 1.05 | 0.92 | 1.02 | 1.09
Oc1ccc2ccc3cccc4ccc1c2c34 [1-Hydroxypyrene] | – | 1.01 | 1.06 | 1.09 | 0.811
COc1cc(Cl)c(OC)cc1Cl [Chloroneb] | 0.913 | 0.991 | 1.07 | 1.06 | 1.91
Clc1ccc(C(c2ccc(Cl)cc2)C(Cl)(Cl)Cl)cc1 | – | 0.841 | 0.863 | 0.92 | 0.995
O=c1n(Cl)c(=O)n(Cl)c(=O)n1Cl [Symclosene] | 1.05 | 0.995 | 0.923 | 1.18 | 1.88
C1CC2OC2CC1C1CO1 (stereo unspecified) [4-Vinyl-1-cyclohexene dioxide] | – | 0.978 | 0.971 | 0.856 | 0.459
CS(=O)(=O)c1cc(C(F)(F)F)ccc1C(=O)c1cnoc1C1CC1 [Isoxaflutole] | 0.938 | 0.74 | 0.954 | 0.778 | 2.79
CCCCNC(=O)OCC#CI [3-Iodo-2-propynyl-N-butylcarbamate] | 0.922 | 0.986 | 0.947 | 0.822 | 0.0151

SMILES | Renilla luciferase signal (concentration: 0.01 uM) | Renilla luciferase signal (concentration: 0.1 uM) | Renilla luciferase signal (concentration: 1 uM) | Renilla luciferase signal (concentration: 10 uM) | Renilla luciferase signal (concentration: 100 uM)
CCN(CC)N=O [N-Nitrosodiethylamine] | – | 1.02 | 0.957 | 1.07 | 1.08
CCC12COCN1COC2 [5-Ethyl-1-aza-3,7-dioxabicyclo[3.3.0]octane] | – | 0.93 | 1.08 | 1.1 | 1.35
O=C1C2(Cl)C3(Cl)C4(Cl)C(Cl)(Cl)C5(Cl)C3(Cl)C1(Cl)C5(Cl)C24Cl (stereo unspecified) [Kepone] | – | 1.03 | 0.982 | 1 | 1.33
CCCN(CC)CC1COC2(CCC(C(C)(C)C)CC2)O1 (stereo unspecified) [Spiroxamine] | 0.835 | 1.34 | 1.13 | 1.06 | 0.0856
Cc1cc(Cc2ccc(N)c(C)c2)ccc1N [4,4'-Methylenebis(2-methylaniline)] | – | 1.07 | 1.1 | 0.902 | 0.647
O=C(NC(=O)c1c(F)cccc1F)Nc1cc(Cl)c(OC(F)(F)C(F)F)c(Cl)c1 [Hexaflumuron] | – | 0.601 | 0.604 | 0.441 | 0.493
CCC(CC)Nc1c([N+](=O)[O-])cc(C)c(C)c1[N+](=O)[O-] [Pendimethalin] | 0.981 | 0.996 | 0.843 | 1.02 | 0.801
Cc1cccc(C)c1N [2,6-Dimethylaniline] | – | 0.815 | 0.773 | 0.833 | 0.897
O=C([O-])C(F)(F)C(F)(F)C(F)(F)C(F)(F)C(F)(F)C(F)(F)C(F)(F)F.[NH4+] [PFOA, ammonium salt] | – | 0.839 | 0.971 | 0.797 | 0.224
CCOP(=S)(OCC)SCn1c(=O)oc2cc(Cl)ccc21 [Phosalone] | 0.915 | 1.15 | 1.1 | 1.11 | 0.931
CC(C)N(C(=O)SCC(Cl)=C(Cl)Cl)C(C)C [Tri-allate] | 1.05 | 1.11 | 1.06 | 1.06 | 1.76
ClC(Cl)c1ccccc1 [Benzal chloride] | – | 1.11 | 0.929 | 1.12 | 1.15
Oc1cc(Cl)ccc1Oc1ccc(Cl)cc1Cl [Triclosan] | 0.941 | 0.922 | 0.956 | 0.911 | 0.083
COc1cc(-c2ccc(N)c(OC)c2)ccc1N.Cl.Cl [3,3'-Dimethoxybenzidine dihydrochloride] | – | 0.847 | 0.823 | 0.799 | 0.158
CCNc1nc(Cl)nc(NC(C)C)n1 [Atrazine] | 0.72 | 0.693 | 0.877 | 0.729 | 1.18
CNC(=O)N(C)c1nnc(C(C)(C)C)s1 [Tebuthiuron] | 1.19 | 0.795 | 1.02 | 0.738 | 1.26
CCOC(=O)c1ccccc1C(=O)OCC [Diethyl phthalate] | – | 0.834 | 0.893 | 0.976 | 1.05
Clc1cccc(Cl)c1Cl [1,2,3-Trichlorobenzene] | – | 1.21 | 0.959 | 1.18 | 1.43
O=[N+]([O-])c1ccc(Cl)cc1 [1-Chloro-4-nitrobenzene] | – | 0.98 | 0.976 | 0.993 | 1.1
CCOP(=O)(SC(C)CC)N1CCSC1=O (stereo unspecified) [Fosthiazate] | 1.08 | 1.07 | 1.19 | 1.21 | 1.7
CN(C)C(=S)[S-].[Na+] [Sodium dimethyldithiocarbamate] | – | 0.974 | 1.07 | 0.874 | 1.06
